Experimental findings from PubChem BioAssay are described below.

Where “and” joins values, the source holds several entries; their conditions need not be identical. Identical values can stand only once. Results filed as inconclusive are left out. Calls of active or inactive are those of the source.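 How the source made its calls, unless noted: active means normalized viability below 100% at a tested concentration; inactive means the rest.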

Usually AC50 stands for the concentration giving half of the maximal activity seen. Usually IC50 stands for the concentration needed to halve the response being measured. A word on the viability: it is a read-out of living cells in per cent, often relative to untreated cells.

Assay [1] can be described thus: growth inhibition of DIPG glioma cells, dose response, cell-based, SU-DIPG-XVII, MIPE5.0, CellTiter-Glo, qHTS (AID 1347060; cut-off not given, nearly all actives have AC50 up to about 26 µM;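 on AC50: cells exposed to compound for 48 hours before viability readout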). The note with it: SU-DIPG-XVII viability, CellTiter-Glo ATP luminescence. Background: ATP-based viability assays read luminescence as a measure of living cells.
Assay [2] can be described thus: growth inhibition of DIPG glioma cells, dose response, cell-based, JHH-DIPG-1, MIPE4.0, CellTiter-Glo, qHTS (AID 1347062; cut-off not given, nearly all actives have AC50 up to about 27 µM;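 on AC50: cells exposed to compound for two days before readout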). The note with it: JHH-DIPG-1 viability, CellTiter-Glo ATP luminescence.
Assay [3] in a line: growth inhibition of DIPG glioma cells, dose response, cell-based, SU-DIPG-IV, MIPE4.0, CellTiter-Glo, qHTS (AID 1347063; cut-off not given, nearly all actives have AC50 up to about 30 µM;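 further: compound exposure lasted 48 hours before the viability readout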). The note with it: SU-DIPG-IV viability, CellTiter-Glo ATP luminescence.
A short description of assay [4]: growth inhibition of DIPG glioma cells, dose response, cell-based, SU-DIPG-XIII, MIPE5.0, CellTiter-Glo, qHTS (AID 1347064; cut-off not given, nearly all actives have AC50 up to about 23 µM;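 on AC50: cells exposed to compound for 48 hours before the viability read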). The note with it: SU-DIPG-XIII viability, CellTiter-Glo ATP luminescence.
Assay [5] can be described thus: viability loss in pontine glioma line – cell-based, SU-DIPG-XXV, MIPE5.0, CellTiter-Glo, qHTS, dose response (AID 1347065; cut-off not given, nearly all actives have AC50 up to about 26 µM;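 further: cells exposed to compound for 48 hours before ATP readout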). The note with it: CellTiter-Glo ATP luminescence.
A short description of assay [6]: JHH-DIPG-1 glioma cell viability, MIPE5.0 library, CellTiter-Glo luminescence, qHTS (AID 1347067; cut-off not given, nearly all actives have AC50 up to about 26 µM;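 further: cells exposed to compound for 48 hours before readout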). The note with it: JHH-DIPG-1 glioma viability, CellTiter-Glo ATP luminescence.
The nature of assay [7]: SU-DIPG-XXV glioma cell viability, MIPE5.0 library, qHTS (AID 1347068; cut-off not given, nearly all actives have IC50 up to about 30 µM;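 on IC50: cells exposed to compound for 48 hours before viability readout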). (qHTS replaces the single test concentration by a dilution series.)
A short description of assay [8]: sensitizers of A549 cells to miR-34 induction, primary screen, imaging, A549 dox-inducible miR-34, nuclei and caspase counts (AID 1347080;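 active means compounds whose cell count with miR-34 switched on is under 0.7 times the count with it off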). The note with it: A549 miR-34 inducible, Hoechst nuclei count, 48 h.
Assay [9] can be described thus: survival rescue of mitochondrial mutant cells in low glucose, primary screen, MELAS cybrids, Rieske KO mouse fibroblasts, CellTiter-Glo (AID 1508586;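 active means mean z-score across replicates of 1.96 or higher in either the MELAS or the Rieske mutant cell line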;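 further: z relative to plate mean and SD of compound and empty wells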).
Assay [10] in a line: SU-DIPG-VI glioma cell viability, MIPE4.0 library, CellTiter-Glo luminescence, qHTS (AID 1347066; cut-off not given, nearly all actives have AC50 up to about 30 µM;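 further: cells exposed to compound for 48 hours before readout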). The note with it: CellTiter-Glo ATP luminescence.
Assay [11] is described as follows: modifiers of HSF1 nuclear foci, imaging, Selleck Cancer Library (AID 1347162; in the data active means plate-normalised HSF1 focus index below about 0.46). The note with it: human cells, at 10 µM; SSMD: measured here: HSF1 foci SSMD mean; cell count: measured here: cell number; plate-normalised HSF1 focus index: stronger effect = lower value.
Assay [12] in a line: ovarian cancer cell viability with rucaparib, profiling panel, oncology-focused library, rucaparib conditional (AID 1508598). The note with it: patient-derived ovarian cancer cells, CellTiter-Glo viability, 144 h, stronger effect = lower value.
The mark [13] stands for this setting: stronger effect = lower value, cell number ratio, induced over uninduced.
Setting [14] is: measured here: relative caspase fold change +Dox/-Dox.
Where [15] appears, read: measured here: total cells with miR-34 induction, stronger effect = lower value.
Setting [16] is: measured here: total cells without miR-34 induction.
Where [17] appears, read: MELAS cybrid survival, CellTiter-Glo 48 h, stronger effect = higher value.
Setting [18] is: Rieske KO mouse fibroblast survival, CellTiter-Glo 72 h.

For `Nc1nc(N)c2nc(-c3cccc(O)c3)c(-c3cccc(O)c3)nc2n1`, the call in [1], in [4], in [5], in assay [6] and in [7] was inactive. In addition, the AC50 was 14.8 µM (active) in [2] and 6.62 µM (active) in assay [3]. Besides, the results for the fold change in assay [8] (setting [13]) and in assay [8] (setting [14]) were 0.972 (inactive) and 0.762, respectively. The cell count in assay [8] (setting [15]) is 7630; in [8] (setting [16]), 7850. Moreover, the z-score in assay [9] (setting [17]) was -0.482 (inactive); in [9] (setting [18]), 0.936.
As for `CN1CC[C@@H](c2c(O)cc(O)c3c(=O)cc(-c4ccccc4Cl)oc23)[C@@H](O)C1`, the AC50 is 0.468 µM (active) in assay [1]; 0.105 µM (active) in assay [2]; 0.0743 µM (active) in [3]; 0.332 µM (active) in [4]; 0.468 µM (active) in [5]; 0.59 µM (active) in [6].
On to `CCCCC(C)(C)[C@H](O)/C=C/[C@H]1[C@H](O)CC(=O)[C@@H]1C/C=C\CCCC(=O)O`, for which the half-maximal activity concentration (AC50) is 13.2 µM (active) in assay [1]; 14.8 µM (active) in assay [4]; 14.8 µM (active) in assay [5]; 18.7 µM (active) in assay [10]; 14.8 µM (active) in assay [6]. In addition, the outcome in assay [2], in assay [3] and in assay [7] was inactive. Further, the fold change is 1.01 (inactive) and 0.939 (inactive) in assay [8] (setting [13]); 1.62 and 1.28 in [8] (setting [14]). The cell count in assay [8] (setting [15]) is 6230 and 5490; in [8] (setting [16]), 6170 and 5850.
On to `CCN(CC)CCCCNc1ncc2cc(-c3cc(OC)cc(OC)c3)c(NC(=O)NC(C)(C)C)nc2n1`, for which the concentration at half-maximal activity (AC50) in assay [1] was 0.468 µM (active); in assay [2] it was 26.4 µM (active); in assay [3], 16.6 µM (active); in assay [4], 0.372 µM (active); in assay [5], 0.372 µM (active); in assay [6] it was 16.6 µM (active). The half-inhibitory concentration (IC50) in assay [7] is 3.32 µM (active). Also, the fold change is 0.886 (inactive) and 0.737 (inactive) in [8] (setting [13]); 1.64 and 1.42 in assay [8] (setting [14]). Also, the cell count was 4880 and 4370 in assay [8] (setting [15]); 5500 and 5930 in assay [8] (setting [16]); 7260 in assay [11]. This molecule gave an SSMD in [11] of -4.74. Moreover, the plate-normalised HSF1 focus index in [11] was 0.703 (inactive). Also, the z-score in assay [9] (setting [17]) was -0.712 (inactive); in assay [9] (setting [18]), 0.5. Further, the viability in assay [12] (at 0.000305 µM, OCI-C5x cells, with rucaparib 10 µM, 100% = cells with rucaparib alone) was 117% (inactive); in assay [12] (at 0.000305 µM, OCI-C5x cells, without rucaparib), 103% (inactive); in assay [12] (at 0.000305 µM, OCI-P5x cells, with rucaparib 20 µM, 100% = cells with rucaparib alone), 96.8% (active); in assay [12] (at 0.000305 µM, OCI-P5x cells, without rucaparib), 89.9% (active); in assay [12] (at 0.00122 µM, OCI-C5x cells, with rucaparib 10 µM, 100% = cells with rucaparib alone) it was 105% (inactive); in assay [12] (at 0.00122 µM, OCI-C5x cells, without rucaparib) it was 104% (inactive). Further, the viability in assay [12] (at 0.00122 µM, OCI-P5x cells, with rucaparib 20 µM, 100% = cells with rucaparib alone) was 105% (inactive); in assay [12] (at 0.00122 µM, OCI-P5x cells, without rucaparib) it was 98.6% (active); in assay [12] (at 0.00488 µM, OCI-C5x cells, with rucaparib 10 µM, 100% = cells with rucaparib alone), 118% (inactive); in assay [12] (at 0.00488 µM, OCI-C5x cells, without rucaparib), 110% (inactive); in assay [12] (at 0.00488 µM, OCI-P5x cells, with rucaparib 20 µM, 100% = cells with rucaparib alone), 104% (inactive); in [12] (at 0.00488 µM, OCI-P5x cells, without rucaparib), 101% (inactive). Moreover, the viability is 118% (inactive) in [12] (at 0.0195 µM, OCI-C5x cells, with rucaparib 10 µM, 100% = cells with rucaparib alone); 108% (inactive) in assay [12] (at 0.0195 µM, OCI-C5x cells, without rucaparib); 109% (inactive) in [12] (at 0.0195 µM, OCI-P5x cells, with rucaparib 20 µM, 100% = cells with rucaparib alone); 108% (inactive) in assay [12] (at 0.0195 µM, OCI-P5x cells, without rucaparib); 120% (inactive) in assay [12] (at 0.0781 µM, OCI-C5x cells, with rucaparib 10 µM, 100% = cells with rucaparib alone); 113% (inactive) in [12] (at 0.0781 µM, OCI-C5x cells, without rucaparib). In addition, the viability in [12] (at 0.0781 µM, OCI-P5x cells, with rucaparib 20 µM, 100% = cells with rucaparib alone) was 113% (inactive); in assay [12] (at 0.0781 µM, OCI-P5x cells, without rucaparib), 104% (inactive); in [12] (at 0.313 µM, OCI-C5x cells, with rucaparib 10 µM, 100% = cells with rucaparib alone), 120% (inactive); in assay [12] (at 0.313 µM, OCI-C5x cells, without rucaparib) it was 115% (inactive); in [12] (at 0.313 µM, OCI-P5x cells, with rucaparib 20 µM, 100% = cells with rucaparib alone) it was 105% (inactive); in assay [12] (at 0.313 µM, OCI-P5x cells, without rucaparib), 101% (inactive). Moreover, the viability in assay [12] (at 1.25 µM, OCI-C5x cells, with rucaparib 10 µM, 100% = cells with rucaparib alone) is 140% (inactive); in assay [12] (at 1.25 µM, OCI-C5x cells, without rucaparib), 126% (inactive); in assay [12] (at 1.25 µM, OCI-P5x cells, with rucaparib 20 µM, 100% = cells with rucaparib alone) it was 100% (inactive); in assay [12] (at 1.25 µM, OCI-P5x cells, without rucaparib), 105% (inactive); in assay [12] (at 5 µM, OCI-C5x cells, with rucaparib 10 µM, 100% = cells with rucaparib alone), 140% (inactive); in assay [12] (at 5 µM, OCI-C5x cells, without rucaparib) it was 85.3% (active). Also, the viability in assay [12] (at 5 µM, OCI-P5x cells, with rucaparib 20 µM, 100% = cells with rucaparib alone) was 74.6% (active); in assay [12] (at 5 µM, OCI-P5x cells, without rucaparib), 68.4% (active).
